# From PubChem
# DT40 TDP1 no CPT = qHTS for Inhibitors of human tyrosyl-DNA phosphodiesterase 1 (TDP1): qHTS in cells in absence of CPT; Potency, µM (titrated, usually from 46.2 µM), inactives show top-dose activity change, negative = growth inhibition, most hits filed as inhibitors; 15% of 420,000 active; DT40 Tdp1-/- hTDP1 cells, no CPT, ATP luminescence, 48 h; also: potency is read from the fitted curve at half-maximal effect; nearly all actives have a fitted effect of over 55% in size
#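 Chicken DT40 Tdp1-/- cells stably complemented with human TDP1 were seeded at 400 cells/well with DMSO in place of 20 nM camptothecin. After compound pinning, cells grew at least 48 hr at 37 °C; viability read by CellTiter-Glo luminescence.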
# ELG1 repair inh = ELG1-dependent DNA repair inhibition. HEK293T ELG1-luciferase reporter, luminescence, 16 h; DNA damage induced by 5-fluorouridine. Potency, µM (titrated, usually from 46.1 µM), for the others: at the top dose activity change, negative = inhibition, most hits filed as inhibitors. 2.3% of 330,000 active. AID 504467; also: potency is read from the fitted curve at half-maximal effect; nearly all actives have a fitted effect of over 55% in size
#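 Cells (2,000 per well) received 5-fluorouridine plus test compound or DMSO and were incubated 16 hr at 37 °C, 5% CO2. Luciferase activity was read by luminescence 30 min after ONE-Glo addition; signal suppression marked inhibition of damage-induced ELG1 function.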
# DT40 TDP1 CPT = DT40-hTDP1 cell growth loss with CPT. 12% of 420,000 active. Potency, µM (titrated, usually from 46.2 µM), inactives show at the highest dose activity change, negative = growth inhibition, most hits filed as inhibitors. AID 686979. chicken DT40 Tdp1-/-;hTDP1 cells + 20 nM CPT, ATP luminescence, 48 h; also: potency is read from the fitted curve at half-maximal effect; nearly all actives have a fitted effect of over 55% in size
#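 Cell growth measured by CellTiter-Glo luminescence after a minimum 48 h, 37 C compound exposure with 20 nM CPT in Tdp1-knockout DT40 cells stably expressing hTDP1, seeded 400/well; qHTS titration format.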
# HT1080 IDH1KD tx = HT-1080 IDH1 knockdown cell toxicity (counter line); HT-1080 IDH1 knockdown viability, ATP luminescence, 48 h; Potency, µM (highest dose often 46.1 µM), for the others: top-dose activity, negative = toxicity, most hits filed as cytotoxic; 2% of 360,000 active; AID 686971;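 also: potency is read from the fitted curve at half-maximal effect; 0% = DMSO wells and -100% = cell-free medium wells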
#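 In this qHTS, HT-1080 cells depleted of IDH1 are exposed for 48 h at 37 °C to compound titrations. Toxicity is scored from CellTiter-Glo luminescence, with DMSO as full viability and medium alone as none.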
# IL1B secr inh = inflammasome signaling inhibition, IL-1 beta readout. THP-1 LPS/ATP IL-1B secretion, AlphaLISA, 16 h; stronger effect = lower value. activity change, % at 57.5 µM. 4.7% of 360,000 active. AID 743279; in the data active = activity change below about -50%; inconclusive = mostly about -30% to -49%
#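 THP-1 cells pretreated 1 hr with compounds (up to 57.5 uM final), then stimulated with LPS (250 ng/mL final) plus ATP (1.25 mM final); secreted IL-1B measured by AlphaLISA after 16 hr, decreased signal indicating inhibition.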
# HT1080NT lethal = kills 2HG-producing HT-1080-NT fibrosarcoma cells | HT-1080-NT fibrosarcoma viability, CellTiter-Glo ATP luminescence, 48 h | 1.6% of 360,000 active | Potency, µM (highest dose often 46.1 µM), without a hit: top-dose activity, negative = less viability, usual class: cytotoxic;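 also: NT is the 2HG producing partner of a matched IDH1 knockdown line; potency is read from the fitted curve at half-maximal effect; 0% = DMSO-treated cells and -100% = media-only wells without cells; nearly all actives have a fitted effect of over 55% in size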
#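 750 cells/well, RPMI + 5% FBS; 2 h settle, compound pin-transfer, 48 h at 37 degrees C. CellTiter-Glo 10 min RT, luminescence. Normalized to DMSO and media-only wells.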
# An asterisk follows results filed as active; ? = inconclusive; . = no result shown; [ ] = another dose, or the depositor's remark. Hits are enriched below; roughly 19% of the tested compounds scored in any of these assays. Unless noted, calls follow the shape of the dose curve; as a rule, active = well fitted curve in the direction sought with a large enough effect; inconclusive = small, poorly fitted or top-dose-only effect, or another doubt; inactive = no such curve, though single readings can be large; an effect the other way counts as inactive or inconclusive. Unless noted, % is scaled to controls: 0 for no effect and ±100 for the full control effect.
SMILES,DT40 TDP1 no CPT,ELG1 repair inh,DT40 TDP1 CPT,HT1080 IDH1KD tx,IL1B secr inh,HT1080NT lethal
O=C(c1cccc(F)c1)N1CCCC(C(=O)N2CCN(c3ccccc3)CC2)C1 (stereo not drawn),?,-4%,8%,13%,.,5%
CCC(C)n1c(SC(C)C#N)nc2ccccc2c1=O (stereo not drawn),23µM*,1%,?,-11%,22,1%
CC(C)C(=O)N[C@H]1CCC2C3CC=C4C[C@@H](O)CC[C@]4(C)C3CC[C@@]21C (stereo partly drawn),?,-16%,-29%,8%,62,4%
C(=N\Nc1nc2ccccc2[nH]1)/c1c[nH]c2ccccc12,16µM*,?,?,?,-95*,16µM*
COc1cccc(CNC(=O)CN(c2ccc(C)cc2)S(=O)(=O)N(C)C)c1OC,-17%,.,-14%,.,.,.
COc1cccc(OC)c1-c1cc(CCCc2cc(-c3c(OC)cccc3OC)nc3ccccc23)c2ccccc2n1,13µM*,.,?,.,.,.
O=C(CSc1ncn[nH]1)N1N=C2/C(=C\c3ccco3)CCCC2C1c1ccco1 (stereo not drawn),-20%,.,11%,-2%,-19,-10%
O=C(N/N=C\c1ccc(-c2ccc([N+](=O)[O-])cc2)o1)C1COc2ccccc2O1 (stereo not drawn),23µM*,?,?,-15%,-22,-4%
CSCCC(C(=O)NCc1ccccc1)n1c(Cc2cc(F)cc(F)c2)nc2ccccc21 (stereo not drawn),?,.,?,-23%,-22,-25%
O=C(c1cc2ccccc2oc1=O)N(Cc1ccc2c(c1)OCO2)Cc1ccco1,9.2µM*,-5%,?,9%,-10,-11%
Cc1cc(C)c(S(=O)(=O)NCCc2csc3nc(-c4ccc(Cl)cc4)nn23)c(C)c1,18µM*,.,?,.,.,.
CN(C)c1ccc(C(=O)/C=C/c2ccco2)cc1,?,?,15µM*,21%,-101*,18%
COC(=O)c1cc2oc3ccccc3c2n1Cc1nc(-c2ccccc2Cl)oc1C,-16%,.,-17%,.,.,.
C[C@@H]1CN([C@@H](C)CO)C(=O)CCCn2nncc2CO[C@H]1CN(C)Cc1ccc2c(c1)OCCO2,-21%,.,-17%,-1%,-4,-5%
CN1C(=C2C(=O)OC(C)(C)OC2=O)Sc2ccccc21,18µM*,?,?,0%,-1,3%
C/C(=N/Nc1ccccc1[N+](=O)[O-])c1ccc([N+](=O)[O-])cc1,?,14%,-8%,-5%,4,-4%
COC(=O)[C@]1(CC(C)C)N[C@H](c2ccc(-c3ccc4c(c3)OCO4)cc2)[C@@H]2C(=O)N(C)C(=O)[C@@H]21,?,5%,?,8%,21,21%
CC1CCCN(C(=O)C2CCN(c3nc(-c4ccccc4)nc4c3CCC4)CC2)C1 (stereo not drawn),23µM*,-24%,?,17%,-20,6%
COc1ccc(OCC(O)CNCCOc2ccccc2OC)c(C(C)(C)C)c1 (stereo not drawn),9.2µM*,?,10µM*,-13%,-73*,-28%
CCc1nnc(NC(=O)C2CCN(c3ncnc4sc(C)c(C)c34)CC2)s1,-14%,?,-21%,6%,46,4%
Cc1ccc(Cn2cc(S(=O)(=O)c3ccc(Cl)cc3)c(=O)c3cc(F)ccc32)cc1,7.3µM*,-1%,-28%,-25%,-10,1%
CCOC(=O)c1c(NC(=O)CC2Nc3ccccc3NC2=O)sc(C)c1C (stereo not drawn),18µM*,?,8.2µM*,-10%,-5,-5%
COC(=O)[C@H](CO)N1C(=O)[C@@H]2[C@H](C1=O)C1C=C[C@H]2C1,1%,.,21%,12%,21,11%
O=C(O)c1cccc(S(=O)(=O)Nc2ccccc2Oc2ccccc2)c1,0%,.,-5%,7%,1,10%
COC(=O)[C@@]12C[C@@H](CC(=O)NCCCN3CCCC3=O)C(=O)N(CCc3ccc(OC)c(OC)c3)C1=CCC(C)(C)C2,5%,.,-17%,4%,-9,-6%
SMILES,DT40 TDP1 no CPT,ELG1 repair inh,DT40 TDP1 CPT,HT1080 IDH1KD tx,IL1B secr inh,HT1080NT lethal
COc1ccc(/C=N/NC(=O)c2ccc3c(c2)OCO3)cc1,-12%,?,-8%,-1%,-24,-21%
COc1ccccc1-c1cnc(C(O)c2cc(C)ccc2C)[nH]1 (stereo not drawn),?,.,26µM*,-2%,21,-1%
COc1cc(C(=O)NCCCNc2nc3c(C)cc(C)cc3cc2C#N)cc(OC)c1OC,-27%,?,-14%,11%,4,-13%
CSc1nsc(SC)c1C(=O)N1CCN(S(=O)(=O)c2ccc(C)cc2)C1C(C)C (stereo not drawn),?,18µM*,?,-3%,13,?
CCOC(=O)c1csc(N)n1,-9%,?,10%,5%,5,12%
CCC(=O)Nc1ccccc1C(=O)OCc1ccc(C(=O)c2ccccc2)cc1,?,19%,21µM*,-7%,7,-5%
CN(C)c1ccc(C(C(=O)NCC2CCCO2)N(C(=O)c2snc(C(N)=O)c2N)c2ccc3c(c2)OCO3)cc1 (stereo not drawn),?,21µM*,0%,0%,-66*,4%
COc1cc(O)c(C(=O)c2ccccc2)cc1S(=O)(=O)O,5%,.,1%,.,.,.
Cc1onc(-c2c(F)cccc2Cl)c1C(=O)Nc1sc2c(c1C(N)=O)CCC2,11µM*,?,11µM*,14µM*,?,11µM*
Cc1ccnc(NC(=O)c2cccc(NC(=O)c3ccc(Cl)cc3)c2)c1,21µM*,.,?,6%,-8,3%
CN(Cc1ccco1)C(=O)CSc1nn2c(=O)c(C(C)(C)C)nnc2s1,-7%,9%,9%,3%,-25,4%
Cc1ccc(N2CC(C(=O)Nc3ncc([N+](=O)[O-])s3)CC2=O)cc1 (stereo not drawn),-29%,?,?,-14%,84,?
CCn1c(=O)n(CC)c2cc(N3CCCCC3)c(NC(=O)Nc3cc(Cl)ccc3OC)cc21,18µM*,.,23µM*,.,.,.
